Only some compounds are listed: those with a hit (about 2.9% of all), similar ones and a draw of the others.
PI5P4K alpha inh: qHTS for Inhibitors of phosphatidylinositol 5-phosphate 4-kinase (PI5P4K) | Phosphatidylinositol 5-phosphate 4-kinase type-2 alpha (Homo sapiens), P48426 | PI5P4Kalpha enzyme, ADP-Glo luminescence, 60 min; stronger effect = lower value | max response, % | actives 1.2% (n = 330,000) | AID 652105, 2013; active means max response of -50% or lower; inconclusive means between -30% and -50%; inactive means -30% or higher; further: value at the top dose of about 77 µM; on the % scale 0 is the no-effect control and ±100 the full control effect
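Human PI5P4Kalpha with substrate in 0.038 M HEPES pH 7.4, 0.28 mM EGTA, 0.1% CHAPS, 5% DMSO; reaction started with 5 microM ATP (final), 60 min at room temperature. ADP formed read by ADP-Glo luminescence.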
12-LOX inh: Primary qHTS assay for inhibitors of human arachidonate 12S-lipoxygenase (ALOX12): Round 2; Potency, µM (doses to about 108 µM), for inactives: at the highest dose activity change, negative = inhibition, most hits filed as inhibitors; actives 1.1% (n = 580,000); purified 12hLO, xylenol orange hydroperoxide absorbance; further: potency means the concentration at half of the fitted maximal effect; on the % scale 0 is the no-effect control and ±100 the full control effect
Target sequence (P18054 whole entry, looked up): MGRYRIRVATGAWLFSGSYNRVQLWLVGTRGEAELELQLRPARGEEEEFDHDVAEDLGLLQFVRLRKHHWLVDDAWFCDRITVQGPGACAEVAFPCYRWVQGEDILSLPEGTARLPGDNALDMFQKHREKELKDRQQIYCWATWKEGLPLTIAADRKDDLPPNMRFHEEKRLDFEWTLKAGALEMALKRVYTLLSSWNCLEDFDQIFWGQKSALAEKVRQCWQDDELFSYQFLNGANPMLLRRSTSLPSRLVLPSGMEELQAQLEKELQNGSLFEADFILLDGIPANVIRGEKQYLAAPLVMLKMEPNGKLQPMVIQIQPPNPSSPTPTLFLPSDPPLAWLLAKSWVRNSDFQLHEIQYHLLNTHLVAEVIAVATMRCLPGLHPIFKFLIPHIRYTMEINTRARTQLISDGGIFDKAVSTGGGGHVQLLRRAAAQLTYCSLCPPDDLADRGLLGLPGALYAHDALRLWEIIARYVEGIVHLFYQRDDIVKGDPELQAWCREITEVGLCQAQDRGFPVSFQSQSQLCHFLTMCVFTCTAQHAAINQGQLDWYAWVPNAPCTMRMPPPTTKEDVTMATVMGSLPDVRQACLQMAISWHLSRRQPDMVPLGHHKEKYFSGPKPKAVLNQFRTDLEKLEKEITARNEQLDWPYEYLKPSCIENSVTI
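Purified human 12hLO at 150 nM in 25 mM Hepes, 0.01% Triton X-100, pH 7.0, preincubated 15 min at room temperature with compound. Reaction started with 40 uM arachidonic acid, 30 min at room temperature. Hydroperoxide measured by Fe-xylenol orange, 573/405 nm absorbance ratio.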
POLI inh: qHTS for Inhibitors of Polymerase Iota; DNA polymerase iota (Homo sapiens), Q9UNA4; Pol iota fluorescent replication assay, 10 min; Potency, µM (highest dose often 115 µM), for inactives: at the highest dose activity, negative = inhibition, hits mostly inhibitors; actives 1% (n = 390,000); further: potency means the concentration at half of the fitted maximal effect
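Fluorescent replication assay read twice, at 0 min and 10 min after adding 50 nM (final) substrate. Enzyme (10 nM) and compounds were first incubated 15 min at room temperature; enzyme-free buffer wells were negative controls.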
Pol eta inh-1: qHTS for Inhibitors of Polymerase Eta; Potency, µM (top dose mostly 114 µM), without a hit: at the highest dose activity change, negative = inhibition, usual class: inhibitors; actives 1.2% (n = 390,000); recombinant Pol eta, fluorescent DNA replication assay; further: potency means the concentration at half of the fitted maximal effect; on the % scale 0 is the no-effect control and ±100 the full control effect
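Fluorescent replication assay: 50 nM final substrate added after a 15 min room-temperature compound preincubation with 10 nM enzyme. Signal taken at 0 min and again at 10 min.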
Pol kappa inh-1: qHTS for Inhibitors of Polymerase Kappa; DNA polymerase kappa (Homo sapiens), Q9UBT6; purified Pol kappa, fluorescent DNA synthesis assay, 10 min; Potency, µM (top dose mostly 107 µM), without a hit: top-dose activity, negative = inhibition, usual class: inhibitors; actives 0.53% (n = 400,000); further: potency means the concentration at half of the fitted maximal effect; on the % scale 0 is the no-effect control and ±100 the full control effect
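50 nM final substrate added after 15 min RT preincubation of 10 nM Pol kappa with compound; fluorescence read at 0 and 10 min.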
POLB inh: qHTS Assay for Inhibitors of DNA Polymerase Beta | P06746 | Pol beta primer extension/strand displacement, fluorescence kinetic | Potency, µM (titrated, usually from 114 µM), inactives show at the highest dose activity change, negative = inhibition, most hits filed as inhibitors | actives 1.3% (n = 340,000) | AID 485314, 2010; further: potency means the concentration at half of the fitted maximal effect; on the % scale 0 is the no-effect control and ±100 the full control effect
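Curves were derived by four-parameter Hill fits of normalized qHTS data. The kinetic fluorescent primer-extension read was taken at 0 and 10 min after 50 nM substrate, following a 15 min room-temperature preincubation of 10 nM enzyme with compounds.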
TbPGK inh: qHTS for inhibitors of Phosphogylcerate Kinase: Hit Validation Screen; actives 79% (n = 500); Potency, µM (doses to about 57.5 µM), inactives show top-dose activity change, negative = inhibition, hits mostly inhibitors; shares compounds with Pol kappa inh-1; TbPGK coupled GAPDH assay, Kinase-Glo luminescence; further: potency means the concentration at half of the fitted maximal effect; on the % scale 0 is the no-effect control and ±100 the full control effect; nearly all actives have a fitted effect of over 65% in size
POLI cherry-pick: qHTS for Inhibitors of Polymerase Iota: Confirmatory Assay for Cherry-picked Compounds. shares compounds with Pol kappa inh-1. Pol iota primer extension, TAMRA/BHQ fluorescence. actives 77% (n = 1,500). AID 720496, 2013. Potency, µM, usual class: inhibitors; further: potency means the concentration at half of the fitted maximal effect
GALK inh confirm: Confirmation Assay for Inhibitors of Human Galactokinase (GALK); shares compounds with Pol eta inh-1; purified GALK, Kinase-Glo ATP depletion luminescence; Potency, µM (doses to about 115 µM), for inactives: top-dose activity, negative = inhibition, most hits filed as inhibitors; actives 70% (n = 150)
GALK redox cs: Confirmatory Assay for Inhibitors of Human Galactokinase (GALK): Phenol-HRP redox assay counterscreen; Potency, µM (top dose mostly 115 µM), inactives show at the highest dose activity change, negative = H2O2 signal, most hits filed as inhibitors; AID 2035, 2009; Phenol red-HRP H2O2 redox cycling, absorbance 600 nm; shares compounds with Pol eta inh-1; actives 40% (n = 150)
HEK293 tox: Secondary Assay for Inhibitors of Human Galactokinase (GALK): HEK-293 Cell Viability Assay | Potency, µM (doses to about 46.1 µM), for the others: at the highest dose activity change, negative = cytotoxicity, most hits filed as inhibitors | actives 10% (n = 170) | HEK-293 viability, ATP luminescence (CellTiter-Glo), 24/48 h | shares compounds with Pol eta inh-1; further: potency means the concentration at half of the fitted maximal effect; on the % scale 0 is the no-effect control and ±100 the full control effect
Pol kappa inh-2: qHTS for Inhibitors of Polymerase Kappa: Confirmatory Assay for Cherry-picked Compounds. shares compounds with Pol eta inh-1. purified Pol-kappa, fluorescent strand-displacement substrate. Potency, µM, hits mostly inhibitors. actives 76% (n = 920). AID 720501, 2013; further: potency means the concentration at half of the fitted maximal effect
Pol eta inh-2: qHTS for Inhibitors of Polymerase Eta: Confirmatory Assay for Cherry-picked Compounds; Pol eta primer extension, TAMRA/BHQ fluorescence, 10 min; shares compounds with Pol eta inh-1; actives 64% (n = 2,600); Potency, µM, actives largely listed as inhibitors; AID 720502, 2013; further: potency means the concentration at half of the fitted maximal effect
An asterisk follows results filed as active; [ ] = dose if it differs, or a comment. Unless noted, the call rests on the fitted dose curve; in most records, active means well fitted curve in the direction sought with a large enough effect; inconclusive means small, poorly fitted or top-dose-only effect, or another doubt; inactive means no such curve, though single readings can be large; an effect the other way counts as inactive or inconclusive.

What do the screens show for `O=S(=O)(c1ccc(F)cc1)N1[C@H]2CC[C@@H]1c1cncnc1C2`?
12-LOX inh: 9.5%

How did CC(C)(O)c1cn(C[C@H]2C[C@@H]3CCN2C[C@@H]3C(=O)NCc2ccc(F)cc2)nn1 do in these assays?
12-LOX inh: 1.4%[176 µM]

How did CC[C@H]1CN2CC[C@H]1C[C@@H]2CNCc1cccs1 do in these assays?
12-LOX inh: 55.6%[176 µM]

How did CC[C@H]1CN2CC[C@H]1C[C@@H]2CNC(=O)c1ccc2c(c1)OCO2 do in these assays?
12-LOX inh: 52.3%[176 µM]

What do the screens show for `C[n+]1c2ccccc2nc2ccc(NCCO)cc21`?
PI5P4K alpha inh: -24.2; 12-LOX inh: 6.3%; POLI inh: inconclusive; Pol eta inh-1: 39.8µM*; Pol kappa inh-1: 44.7µM*; POLB inh: 28.2µM*; POLI cherry-pick: 75.2*; Pol kappa inh-2: 42.3*; Pol eta inh-2: 67.5*

Results for COc1ccc2nc(NC(=O)c3nc(S(=O)(=O)Cc4cccc(C)c4)ncc3Cl)sc2c1 ?
12-LOX inh: 3.8%; POLI inh: inconclusive; Pol eta inh-1: 79.4µM*; Pol kappa inh-1: inconclusive; POLB inh: 31.6µM*; POLI cherry-pick: 75.2*; Pol eta inh-2: inconclusive

Results for O=C1NC(=O)C(=Cc2ccc(N3CCOCC3)cc2)C(=O)N1 ?
PI5P4K alpha inh: -16.0; 12-LOX inh: -10.9%; POLI inh: inconclusive; Pol eta inh-1: -15.7%; Pol kappa inh-1: -9.1%; POLB inh: 2.2%

What do the screens show for `CC1=C(C(=O)c2ccccc2)C2(C(=O)Nc3ccc(Br)cc32)C(C(=O)OCc2ccccc2)=C(N)O1` (stereo not drawn)?
12-LOX inh: -22.9%

How did O=C1C(=O)c2ccccc2-c2ccccc21 do in these assays?
PI5P4K alpha inh: -4.9; 12-LOX inh: -21.9%; POLI inh: 0.708µM*; Pol eta inh-1: 2.51µM*; Pol kappa inh-1: -7.8%; POLB inh: inconclusive; TbPGK inh: 4.11µM*; GALK inh confirm: 1.88µM*; GALK redox cs: 0.841µM*; HEK293 tox: 7.05µM*

Results for COC(=O)C1=C(c2ccc(OC(F)(F)F)cc2)C[C@@H]2CC[C@H]1N2C(=O)NCc1ccco1 ?
12-LOX inh: -20.3%

Results for CC1[C@H]2Cc3ccc(O)cc3[C@]1(C)CCN2C (stereo partly drawn) ?
PI5P4K alpha inh: 8.1; 12-LOX inh: 1.5%; POLI inh: -5.0%; Pol eta inh-1: -2.1%; Pol kappa inh-1: -0.5%

What do the screens show for `CC(C)(C)CC(=O)N1C[C@@H]2C[C@H](C1)c1ccc(NC(=O)Nc3cccc(F)c3)c(=O)n1C2`?
12-LOX inh: 2.1%

What do the screens show for `COc1ccc(NS(=O)(=O)c2ccc3c(c2)oc(=O)n3C)cc1Cl`?
PI5P4K alpha inh: -0.3; 12-LOX inh: 0.2%; POLI inh: inconclusive; Pol eta inh-1: -4.9%; Pol kappa inh-1: -15.3%; POLB inh: 0.0%

Results for O=C1NC(=O)C(=Cc2ccco2)C(=O)N1 ?
PI5P4K alpha inh: -83.7*; 12-LOX inh: inconclusive; POLI inh: inconclusive; Pol eta inh-1: 8.91µM*; Pol kappa inh-1: 39.8µM*; TbPGK inh: 3.66µM*; POLI cherry-pick: 67*; Pol kappa inh-2: 21.2*; Pol eta inh-2: 30.1*

What do the screens show for `O=C(NCc1ccccc1)[C@H]1CN2CCC1C[C@@H]2Cn1cc(-c2ccccc2)nn1` (stereo partly drawn)?
12-LOX inh: 29.4%[176 µM]

Results for CCOc1cncc(/C=C/CCNC)c1 ?
12-LOX inh: 17.8µM*; Pol kappa inh-1: 17.2%[60.1 µM]

What do the screens show for `O=C1NC(=O)C(=Cc2ccc(-c3ccc(Cl)cc3)o2)C(=O)N1`?
PI5P4K alpha inh: -18.7; POLI inh: 11.2µM*; Pol eta inh-1: 79.4µM*; Pol kappa inh-1: -3.7%; POLB inh: 43.3%

What do the screens show for `Cc1nc2c(=O)n(C)c(=O)nc-2n(C)n1`?
PI5P4K alpha inh: -8.1; 12-LOX inh: 0.0%; POLI inh: -101.9%; Pol eta inh-1: 0.794µM*; Pol kappa inh-1: -13.3%; POLB inh: inconclusive; TbPGK inh: 1.46µM*; POLI cherry-pick: 1.5*; GALK inh confirm: 1.88µM*; GALK redox cs: 0.943µM*; HEK293 tox: 9.96µM*; Pol eta inh-2: 4.26*
